PI4K2A inh: blocks human PI4K2A kinase activity; Q9BTU6; purified PI4K2A, ADP-Glo luminescence, 1 h; hits give low values; activity change, negative = inhibition, % at 76.9 µM; hit rate 0.13% among 420,000; in the data active = activity change below about -50%; inconclusive = mostly about -30% to -49%;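 also: -100% = wells without enzyme as full effect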
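In this quantitative HTS, ADP production by PI4K2A was quantified luminescently after 1 h at ambient temperature; 100 microM adenosine served as plate-quality control.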
Tb PFK inh: T. brucei PFK enzyme inhibition | O15648 | T. brucei PFK, ADP-Glo luminescence | Potency, µM (titrated, usually from 57.5 µM), for the others: top-dose activity, negative = inhibition, most hits filed as inhibitors | hit rate 0.17% among 330,000;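 also: potency is read from the fitted curve at half-maximal effect; 0% = uninhibited 1x PFK enzyme wells and -100% = no-enzyme wells; nearly all actives have a fitted effect of over 60% in size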
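Compounds were pin-transferred as a titration series up to 57 uM into substrate buffer (0.5 mM F6P, 0.1 mM ATP, pH 8.0), then 1.25 nM PFK was added and reactions ran 45 min before ADP-Glo detection.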
Chronic BCR inh: inhibitors of chronic active B-cell receptor signaling; ABC-DLBCL IkBa-CBG/CBR reporter, luminescence ratio, 4 h; Potency, µM (top dose mostly 46.1 µM), for inactives: at the highest dose activity change, negative = inhibition, usual class: inhibitors; hit rate 0.05% among 340,000; active = well fitted inhibition curve with a large enough effect in the signal ratio, with a control signal flat, not every such curve was filed as active; inconclusive = small, poorly fitted or top-dose-only effect, or effect the other way, or a change in a side signal; the % refers to the signal ratio;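 also: potency is read from the fitted curve at half-maximal effect; plate controls were basal doxycycline-induced cells for no effect and cells given 10 µM MG132 for full effect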
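Doxycycline induced both beetle luciferases in TMD8 lymphoma cells; IKK-driven degradation limits the IkappaBalpha-fused green signal, while red luminescence normalises for cell number and nonspecific effects. Compounds tested up to 46 uM, 4 hrs.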
Pin1 inhibitor: blocks the human prolyl isomerase Pin1. Q13526. Pin1 FP peptide displacement, HiFluor488, 10 min. Potency, µM (series often up to 115 µM), for inactives: top-dose activity, negative = inhibition, most hits filed as inhibitors. hit rate 0.009% among 390,000; active = well fitted inhibition curve with a large enough effect in the polarisation, with a control signal flat, not every such curve was filed as active; inconclusive = small, poorly fitted or top-dose-only effect, or effect the other way, or a change in a side signal; inactive = no such curve, though single readings can be large or run the other way; the % refers to the polarisation; also: potency is read from the fitted curve at half-maximal effect
Target sequence (Q13526 whole entry, looked up): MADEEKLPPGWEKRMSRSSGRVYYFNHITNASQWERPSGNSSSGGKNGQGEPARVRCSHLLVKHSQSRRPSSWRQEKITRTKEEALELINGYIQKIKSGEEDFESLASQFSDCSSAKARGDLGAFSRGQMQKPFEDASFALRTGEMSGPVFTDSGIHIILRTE
Tb PGK inh: T. brucei PGK inhibition | Potency, µM (top dose mostly 57.5 µM), without a hit: top-dose activity change, negative = inhibition, most hits filed as inhibitors | hit rate 0.043% among 380,000 | PGK/GAPDH coupled, Kinase-Glo luminescence, 60 min | AID 602233; also: potency is read from the fitted curve at half-maximal effect; nearly all actives have a fitted effect of over 60% in size
Target sequence (P07378 whole entry, looked up): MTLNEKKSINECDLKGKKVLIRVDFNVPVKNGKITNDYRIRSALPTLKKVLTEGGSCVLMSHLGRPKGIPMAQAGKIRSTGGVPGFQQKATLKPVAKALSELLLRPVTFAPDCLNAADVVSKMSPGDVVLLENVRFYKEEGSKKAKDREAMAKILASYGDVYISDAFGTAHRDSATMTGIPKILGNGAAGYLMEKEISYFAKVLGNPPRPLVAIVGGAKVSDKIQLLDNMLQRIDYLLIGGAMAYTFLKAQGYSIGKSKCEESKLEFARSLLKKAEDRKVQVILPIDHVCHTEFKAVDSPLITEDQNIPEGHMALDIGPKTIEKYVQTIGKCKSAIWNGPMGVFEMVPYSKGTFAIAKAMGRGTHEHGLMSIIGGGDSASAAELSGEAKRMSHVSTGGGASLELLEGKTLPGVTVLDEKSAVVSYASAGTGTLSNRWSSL
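Recombinant glycosomal PGK reaction used 1,3-bisphosphoglycerate generated in-well by GAPDH (100nM final) in 100mM TEA pH 7.6, 5mM MgCl2, 0.01% Tween-20. After 60 minutes at room temperature, ATP was read by Kinase-Glo Plus luminescence end-point.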
The depositor's hits bear a star; i = inactive; ? = inconclusive; . = no result given. A selection: hits, their analogues and other compounds. The true share with any hit is near 0.34%. Unless noted, calls follow the shape of the dose curve; as a rule, active = well fitted curve in the direction sought with a large enough effect; inconclusive = small, poorly fitted or top-dose-only effect, or another doubt; inactive = no such curve, though single readings can be large; an effect the other way counts as inactive or inconclusive. Unless noted, % is scaled to controls: 0 for no effect and ±100 for the full control effect.

SMILES	PI4K2A inh	Tb PFK inh	Chronic BCR inh	Pin1 inhibitor	Tb PGK inh
COc1ccc(CCN)cc1O	4.2	.	.	4.9%	-6.4%
Cn1c(/C=C/c2ccccc2)nc2ccccc21	-66.2*	?	?	4.0%	i
CCN(CC)c1ccc(C(=C2C=CC(=[N+](CC)CC)C=C2)c2cc(S(=O)(=O)O)ccc2S(=O)(=O)[O-])cc1	-51.1*	.	.	.	.
CN1/C(=C/C=C/c2n(C)c3cc([N+](=O)[O-])c([N+](=O)[O-])cc3[n+]2C)C(C)(C)c2ccccc21	-74.5*	.	.	.	?
O=C1CCC2=C1C1(CCCC1)N=C(Nc1nc3ccccc3o1)N2	.	.	.	0.8%	.
O=C(O)c1ccc(/C=N\Nc2ccccn2)cc1	-61.9*	.	.	-1.2%	-28.0%
O=C(O)c1ccc(-c2ccc(/C=C3\NC(=O)N(Cc4ccc(Cl)cc4)C3=O)o2)cc1Cl	-15.1	-11.0%	-1.2%	.	25.1µM*
O=C(/C=C/c1ccc(O)c(O)c1)O[C@H](Cc1ccc(O)c(O)c1)C(=O)O	.	16.9µM*	9.9%	.	.
COc1cc(-c2ccc3ncnc(NCCc4cnc[nH]4)c3c2)cc(OC)c1OC	.	.	.	7.0%	.
CCCCC(CC)CNC(=O)CC(C)OC(=O)CCC(=O)O (centres undefined)	0.5	.	.	.	.
Cc1cc2c(s1)c1cnn(Cc3c(Cl)cccc3Br)c(=O)c1n2C	.	.	.	-0.9%	.
CSc1ccc(/C=N/Nc2cccc(C(=O)O)c2)cc1	-6.7	-12.6%	?	19µM*	?
COc1ccc(NS(=O)(=O)c2cc(-c3cnc(C4CC4)o3)ccc2C)cc1	-1.0	-1.8%	12.6µM*	7.9%	-1.3%
NC(=O)C1CCN(c2ncc(-c3cccc(F)c3)s2)CC1	.	.	.	-2.9%	.
COc1cc([N+](=O)[O-])c2ncsc2c1	-1.1	-7.4%	1.7%	-7.1%	-5.7%
COc1ccc(N2C(=O)CS/C2=N\C(=S)Nc2ccccc2)cc1	-4.1	0.0%	10µM*	7.7%	i
CCCCc1cc(=O)oc2cc(OCC(=O)NC(Cc3c[nH]c4ccc(O)cc34)C(=O)O)ccc12 (centres undefined)	-67.6*	-12.9%	-3.9%	?	5.8%
O=C(NCc1nc2ccccc2[nH]1)c1ccc(S(=O)(=O)N2CCOCC2)cc1	-10.5	-2.5%	-1.5%	0.5%	22.4µM*
CC(=NCc1cccnc1)C1=C(O)c2ccccc2C1=O	-53.6*	1.2%	-0.5%	-1.2%	-7.7%
O=C(O)c1ccc(N/N=C/c2ccc3nccnc3c2)cc1	-54.8*	-1.5%	?	-0.5%	?
CC(C)Oc1ccccc1C1CC(=O)Nc2cc3c(cc21)OCCO3 (centres undefined)	0.1	2.4%	?	1.6%	-8.1%
Cc1ccc(S(=O)(=O)CNC(=S)c2cccc(C)c2)cc1	32.5	-14.0%	18.4µM*	-0.1%	19.1%
COc1ccc(C2Nc3ccccc3C(=O)N2Cc2ccc(-c3ccccc3)cc2)cc1COc1ccc(NC(C)=O)cc1 (centres undefined)	.	.	.	-11.4%	.
COc1ccccc1C1CC(=O)Nc2cc3c(cc21)OCCO3 (centres undefined)	8.5	0.6%	23.1µM*	-3.4%	-3.3%
CC(C)c1cc(O)c(-c2ccccc2)c(=O)n1-c1ccc(Cl)cc1	-2.3	3.2%	?	-1.6%	-5.7%
SMILES	PI4K2A inh	Tb PFK inh	Chronic BCR inh	Pin1 inhibitor	Tb PGK inh
CCCCN(C)C(=O)c1cc2cc3ccc(OC)cc3nc2s1	-55.3*	-6.8%	1.6%	1.6%	?
CCSC1=C(C#N)C(c2ccccc2OC)CC(=O)N1 (centres undefined)	-65.2*	0.0%	-12.4%	2.0%	7.1%
CN1C(=O)/C(=C/c2cccn2-c2ccc3ccccc3c2)C(=O)NC1=S	-61.3*	-10.3%	?	.	-15.5%
Cc1ccc(S(=O)(=O)N2CCN(CC(=O)N/N=C\c3ccc(Cl)c([N+](=O)[O-])c3)CC2)cc1	-4.6	11.8%	11.8%	-0.8%	0.3%
CCC(C)C(C)(COC(N)=O)COC(N)=O (centres undefined)	4.9	.	.	.	.
Cc1cccn2c(=O)c3cc(C(=O)NCCc4ccccc4)c(=N)n(Cc4ccco4)c3nc12	-27.0	-0.3%	18.5%	?	-5.3%
O=C1NC(=O)N(Cc2ccc(F)cc2)C(=O)/C1=C\c1ccc([N+](=O)[O-])s1	-14.6	-3.3%	?	10µM*	-24.7%
O=C(O)C(O)c1ccco1 (centres undefined)	-9.0	4.78µM*	-3.3%	?	14.1µM*
N#Cc1nc(Nc2ccc(Br)cc2)nc(NC2CCCC2)n1	.	.	.	17.1%	.
CCN(CC)c1ccc(C(=C2C=CC(=[N+](CC)CC)C=C2)c2ccc(N(CC)CC)cc2)cc1	-70.7*	.	.	1.2%	?
Cc1cc(C)cc(N2C(=O)NC(=O)/C(=C\c3cccn3-c3ccc(Cl)cc3)C2=O)c1	-50.1*	-2.5%	-2.8%	26.2%	-3.3%
C=COCCNC(=O)Nc1ccc(Cl)c(Cl)c1	-0.9	15.1µM*	?	5.5%	1.4%
COCCNC(=S)Nc1ccc(Cl)c(Cl)c1	-3.4	0.0%	8.3%	-11.3%	-14.4%
COc1ccc(C2=Nn3c(nnc3-c3ccccc3OC)SC2)cc1OC1CCOC1 (centres undefined)	-1.7	3.2%	8.2µM*	3.2%	i
O=[N+]([O-])c1ccccc1-c1ccc(/C=N/n2cnnc2)o1	17.6	-3.1%	-8.3%	0.7%	-6.2%
CCCNS(=O)(=O)c1cccc(C(=O)OCc2cc(=O)oc3cc(OC)ccc23)c1	-12.8	3.2%	12.6µM*	30.9%	-7.9%
COc1ccccc1N1CCN(CC(O)COc2cc(OC)c(OC)c(OC)c2)CC1 (centres undefined)	2.8	.	.	.	.
O=C(COC(=O)c1ccccc1)NCc1ccco1	-9.9	?	?	?	i
Cc1nc(-[n+]2nc(-c3ccncc3)nn2-c2ccccc2)sc1C	-73.2*	.	.	.	.
COc1cc(-c2nnc(SCC(=O)Nc3ccc4c(c3)OCCO4)o2)cc(OC)c1OC	-55.5*	0.5%	-30.0%	1.7%	-2.9%
COc1cccc(C2c3c(ncn(-c4ccccc4OC)c3=N)Oc3ccc4ccccc4c32)c1 (centres undefined)	.	.	.	1.2%	.
O=C1c2ccccc2C(=O)N1c1cc(=O)c2ccccc2[nH]1	.	.	.	-4.5%	.
O=C(O)/C=C/c1ccc(O)c(O)c1	-1.6	?	0.0%	-7.3%	i
O=C1NC(=S)N(c2ccccc2)C(=O)/C1=C/c1ccco1	?	?	4.5%	?	7.94µM*
CCCc1cc(=O)[nH]c(NCCc2ccccc2)n1	0.6	0.2%	?	-2.4%	i
NC(=O)CI	-54.3*	.	.	.	.
O=C(N=Nc1c(O)[nH]c2ccccc12)c1cc(NS(=O)(=O)c2cccs2)cc(NS(=O)(=O)c2cccs2)c1	-51.1*	-2.0%	1.0%	-2.7%	-7.4%
C=C(C)C(=O)Oc1ccc(N=Nc2ccc(C)cc2)ccc1=O	-14.7	.	.	.	2.82µM*
Cc1cccc(Nc2ncnc3c2cnn3Cc2ccccc2)c1	-5.2	1.1%	-2.3%	-0.6%	.
